High-throughput results (PubChem BioAssay)
HepG2 tox: HepG2 cytotoxicity, counter-screen for TGF-b inhibitors; HepG2 CAGA-GFP viability, ATP luminescence, 18 h; hit rate 0.76% among 410,000; Potency, µM (top dose mostly 46.1 µM), for inactives: at the highest dose activity change, negative = cytotoxicity, actives largely listed as cytotoxic; further: potency means the concentration at half of the fitted maximal effect
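CellTiter-Glo luminescence gave cytotoxicity after 18 hours at 37 degrees C. The cells were HepG2 CAGA-GFP in 1% FBS DMEM, stimulated with 500 pg/mL TGF-beta after compound addition. %Activity was normalised to no-cell wells (complete cell-killing) and DMSO (no toxicity), and curves were fitted and classified.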
DT40 TDP1 CPT: growth inhibition of DT40 Tdp1-/-;hTDP1 cells with camptothecin (screen for TDP1 inhibitors). chicken DT40 Tdp1-/-;hTDP1 cells + 20 nM CPT, ATP luminescence, 48 h. Potency, µM (top dose mostly 46.2 µM), without a hit: at the highest dose activity change, negative = growth inhibition, usual class: inhibitors. hit rate 12% among 420,000. AID 686979; further: potency means the concentration at half of the fitted maximal effect; on the % scale 0 is the no-effect control and ±100 the full control effect; nearly all actives have a fitted effect of over 55% in size
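Cell growth measured by CellTiter-Glo luminescence after a minimum 48 h, 37 C compound exposure with 20 nM CPT in Tdp1-knockout DT40 cells stably expressing hTDP1, seeded 400/well; qHTS titration format.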
IL1B secr inh: blocks inflammasome-driven IL-1 beta release; AID 743279; activity change, % at 57.5 µM; THP-1 LPS/ATP IL-1B secretion, AlphaLISA, 16 h; active compounds read low; hit rate 4.7% among 360,000; in the data active means activity change below about -50%; inconclusive means mostly about -30% to -49%; further: on the % scale 0 is the no-effect control and ±100 the full control effect
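THP-1 cells pretreated 1 hr with compounds (up to 57.5 uM final), then stimulated with LPS (250 ng/mL final) plus ATP (1.25 mM final); secreted IL-1B measured by AlphaLISA after 16 hr, decreased signal indicating inhibition.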
TDP1 inh: TDP1 (human) enzyme inhibition | Potency, µM (top dose mostly 130 µM), inactives show at the top dose activity change, negative = inhibition, usual class: inhibitors | recombinant TDP1, AlphaScreen DNA substrate cleavage | Q9NUW8 | hit rate 0.28% among 350,000; further: potency means the concentration at half of the fitted maximal effect; on the % scale 0 is the no-effect control and ±100 the full control effect; nearly all actives have a fitted effect of over 40% in size
Target sequence (Q9NUW8 whole entry, looked up): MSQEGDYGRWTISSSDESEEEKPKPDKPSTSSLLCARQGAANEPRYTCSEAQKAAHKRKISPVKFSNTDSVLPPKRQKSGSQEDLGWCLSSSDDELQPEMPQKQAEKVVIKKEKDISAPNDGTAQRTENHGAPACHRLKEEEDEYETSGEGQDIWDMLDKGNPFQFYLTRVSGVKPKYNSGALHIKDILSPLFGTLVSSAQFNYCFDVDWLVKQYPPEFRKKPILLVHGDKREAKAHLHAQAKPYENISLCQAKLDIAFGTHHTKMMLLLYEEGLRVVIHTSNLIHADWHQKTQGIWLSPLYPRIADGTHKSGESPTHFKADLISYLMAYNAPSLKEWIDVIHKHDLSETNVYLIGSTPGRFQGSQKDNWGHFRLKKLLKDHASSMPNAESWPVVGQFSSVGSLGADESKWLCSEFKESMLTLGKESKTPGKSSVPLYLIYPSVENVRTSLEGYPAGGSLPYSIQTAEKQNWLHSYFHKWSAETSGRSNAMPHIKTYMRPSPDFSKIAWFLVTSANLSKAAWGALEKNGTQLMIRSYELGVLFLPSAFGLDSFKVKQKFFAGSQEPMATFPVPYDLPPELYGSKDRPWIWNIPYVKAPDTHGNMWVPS
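Tdp1 1 nM final; 15 min RT w/ cpd; substrate 15 nM, 5 min; beads 10 ug/ml, 10 min; AlphaScreen read. Neg ctrl: no enzyme.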
TGFb SMAD3 inh: TGF-b pathway inhibition | HepG2 CAGA-GFP TGF-b/SMAD3 reporter, GFP fluorescence, 18 h; TGF-beta stimulated, 500 pg/mL final | Potency, µM (highest dose often 46.1 µM), without a hit: at the highest dose activity, negative = inhibition, actives largely listed as inhibitors | hit rate 1.2% among 410,000; further: potency means the concentration at half of the fitted maximal effect; on the % scale 0 is the no-effect control and ±100 the full control effect; nearly all actives have a fitted effect of over 65% in size
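HEPG2 CAGA-GFP cells (1000/well, DMEM with 1% FBS) were pre-incubated 2 h at 37 degrees C, given compound by pin tool, then stimulated with TGF-beta at 500 pg/mL final for 18 h before per-cell GFP fluorescence imaging.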
TDP1 cell noCPT: qHTS for Inhibitors of human tyrosyl-DNA phosphodiesterase 1 (TDP1): qHTS in cells in absence of CPT; DT40 Tdp1-/- hTDP1 cells, no CPT, ATP luminescence, 48 h; AID 686978, 2013; Potency, µM (series often up to 46.2 µM), for inactives: at the highest dose activity change, negative = growth inhibition, hits mostly inhibitors; hit rate 15% among 420,000; further: potency means the concentration at half of the fitted maximal effect; on the % scale 0 is the no-effect control and ±100 the full control effect; nearly all actives have a fitted effect of over 55% in size
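Compound effects on proliferation are scored in DT40 Tdp1-/-;hTDP1 cells in the absence of CPT. ATP levels (CellTiter-Glo luminescence) are recorded after a ≥48 hr, 37 °C incubation.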
* hit, by the source's call; i = inactive; ? = inconclusive; / = no result given; [ ] = dose if it differs, or a comment. This is a sample that favours compounds with a hit; in the whole collection about 18% have one here. Unless noted, the call rests on the fitted dose curve; in most records, active means well fitted curve in the direction sought with a large enough effect; inconclusive means small, poorly fitted or top-dose-only effect, or another doubt; inactive means no such curve, though single readings can be large; an effect the other way counts as inactive or inconclusive.

SMILES	HepG2 tox	DT40 TDP1 CPT	IL1B secr inh	TDP1 inh	TGFb SMAD3 inh	TDP1 cell noCPT
CCN(CC)C(=O)C1CCCN(C(=O)c2cc(COc3ccc4ncccc4c3)on2)C1 (configuration not stated)	-5%	16µM*	-7	6%	-11%	5.8µM*
CCOc1cc(-c2c(C)c(CC)nc(N)c2C#N)ccc1O	9%	-15%	16	2%	2%	?
COC(=O)c1cc(CNC(=O)c2cccc(N(C)C)c2)cc(NC(=O)c2ccccc2Cl)c1	/	0%[9.04 µM]	/	/	/	-12%
NS(=O)(=O)c1cccc(NC(=O)COc2ccc([N+](=O)[O-])cc2)c1	-1%	?	0	3%	0%	-26%
CCCC(=O)C1=C(N2CCCCC2)CC(C)(C)C(C(=O)OC)C1=O (configuration not stated)	3%	1%	52	6%	2%	13%
O=C(CCCN=C1NS(=O)(=O)c2ccccc21)OCC(=O)c1ccccc1Cl	0%	?	21	-2%	3%	-14%
C=C1[C@@H](CCO)N(S(=O)(=O)C(C)(C)C)C[C@@H]1C	-1%	-9%	-1	/	-17%	-8%
COC(=O)c1sc(=S)n(-c2cc(F)ccc2F)c1N	5%	15µM*	-7	-2%	-9%	?
COc1ccccc1Cc1c(-c2ccc(F)cc2)nc2c(C)cc(Br)cn12	-36%	?	1	/	?	?
O=[N+]([O-])c1ccc(/C=C/c2ccc3cccc([N+](=O)[O-])c3n2)cc1	5%	-24%	-3	0%	8%	?
CCN(CC)CCNC(=O)c1cnn(-c2nccc(-c3cc4ccccc4o3)n2)c1C	/	0%[9.04 µM]	/	/	/	?
COc1cc2[nH]c(=O)n(CCCCCC(=O)N3CC=C(c4ccccc4)CC3)c(=O)c2cc1OC	-27%	26µM*	-73*	8%	-25%	16µM*
COc1ccc(S(=O)(=O)N2CCCCCC2)cc1N(C)S(=O)(=O)c1ccc(Cl)cc1	6%	16µM*	-28	4%	?	18µM*
NCc1ccccc1CC(=O)N[C@@H]1C(=O)N2C(C(=O)O)=C(CSc3nnnn3CC(=O)O)CS[C@@H]12	/	/	/	10µM*	/	/
Cc1nn(-c2ccccc2)c(N2CCCC2)c1/C=N/n1cnc2scc(-c3ccccc3)c2c1=O	-3%	10µM*	37	-5%	?	13µM*
COc1ccc(S(=O)(=O)c2c(N)n(Cc3ccco3)c3nc4ccccc4nc23)cc1	1%	18µM*	-6	3%	?	-86%
COc1cccc2sc3ccc(C#CC4(O)CCCCC4)cc3c(=O)c12	-42%	?	-57*	/	?	?
CCCc1cc(C(=O)N2CCCC(Nc3ccc(C)c(C)c3)C2)n(C)n1 (configuration not stated)	-2%	?	i	6%[56.1 µM]	?	?
COc1ccc(CNC(=O)COc2cc(O)c3c(c2)OC(C)(C)CC3=O)cc1	-14%	33µM*	-7	/	-1%	0.82µM*
COCCN1CCn2c(nc3cc(NC(=O)c4ccc(OC)cc4)ccc32)C1	-2%	21µM*	-7	4%	-7%	21µM*
Cc1ccc(C(=O)Nc2ccccc2N2CCCC2)cc1S(=O)(=O)N1CCOCC1	-13%	?	-1	7%	-2%	?
CCOC(=O)c1cc(OC(=O)Cc2ccc(OC)c(S(=O)(=O)N3CCOCC3)c2)cc(C(=O)OCC)c1	-6%	0%	2	/	-22%	-28%
CC(C)C1Oc2ccccc2N(CC(=O)N(C)C2CCCCC2)C1=O (configuration not stated)	0%	?	-74*	/	7%	?
COC(=O)[C@@]12C[C@@H](CC(=O)NCc3ccccc3)C(=O)N(Cc3ccc4c(c3)OCO4)C1=CCC(C)(C)C2	/	16µM*	?	/	/	16µM*
COCCc1ccc(OC2(C)CCN(Cc3cccc(OCOC)c3)C2)cc1 (configuration not stated)	-22%	?	-25	/	-1%	?
SMILES	HepG2 tox	DT40 TDP1 CPT	IL1B secr inh	TDP1 inh	TGFb SMAD3 inh	TDP1 cell noCPT
CC1CCc2nc3ncn(Cc4ccccc4F)c(=O)c3cc2C1 (configuration not stated)	-31%	?	/	-1%	3%	?
O=C(Nc1ccccc1Cl)c1cc(S(=O)(=O)N2CCC3(CC2)OCCO3)ccc1F	-15%	?	-13	0%	?	?
O=C(OCC(=O)c1ccc[nH]1)c1cncc(Br)c1	-5%	9%	40	-7%	3%	-9%
CCOc1ccccc1NC(=O)c1c2c(nc3ccccc13)C(=O)N(C1CCCCC1)C2	-22%	6.5µM*	/	11%	-9%	5.8µM*
COc1ccc(NC(=O)c2cc(-c3ccc(OC)c(OC)c3)nc3ccccc23)c(OC)c1	-14%	29µM*	6	13%	-1%	16µM*
C[C@@H]1CN([C@H](C)CO)C(=O)c2cc(C3=CCCCC3)cnc2O[C@@H]1CN(C)Cc1ccccc1C(=O)O	-31%	0%	0	/	-9%	3%
Cc1ccnc(Cc2ccccc2)n1	1%	-1%	11	/	4%	-11%
COC(=O)C1=C(C)Nc2ncnn2C1c1ccc(OC(=O)c2ccccc2)cc1 (configuration not stated)	2%	8.2µM*	14	-2%	-1%	?
CCc1c(C)c(C#N)c2nc3ccccc3n2c1Nc1c(C)n(C)n(-c2ccccc2)c1=O	-2%	?	8	-3%	-16%	-29%
O=C(COC(=O)COc1cccc(Br)c1)NCc1ccc2c(c1)OCO2	1%	-1%	8	-2%	-18%	-18%
CCOC(=O)CNC(=S)n1ncnc1N	-3%	16µM*	-13	-4%	-3%	?
